Laboratory results taken from PubChem BioAssay (Tox21).
Records with an inconclusive call do not appear. Unmarked numbers belong to inactive results. Calls come from the whole dose curve; as a rule, active = well fitted cell-killing curve with a large enough effect in the repeat runs; inconclusive = weak or mixed curves, or effect the other way; inactive = flat fitted curve, though single readings scatter.

assay: Caspase-3/7 induction in HepG2 cells by small molecules, qHTS cell viability counter screen (AID 1346981); details: CellTiter-Fluor fluorescence, 17 h; series mostly up to 92.4 µM; activity change, negative = cytotoxicity: at the top concentration; note: nearly all actives have a fitted effect of over 30% in size
Text: U.S. Tox21 Program National Center for Advancing Translational Sciences [NCATS] NIH Chemical Genomics Center [NCGC] U.S. Environmental Protection Agency [EPA] National Institutes of Environmental Health Sciences [NIEHS] National Toxicology Program [NTP] U.S. Food and Drug Administration [FDA] Tox21 Assay Overview: Apoptosis is a process of programmed cell death and plays a central role in the development of multicellular organisms. It is a highly regulated process and induces cell death by activating caspases, which are the members of cysteine aspartic acid-specific protease (caspase) family. Caspases involved in apoptosis are classified by their mechanism of action as initiator caspases (caspase-2, -8, -9 and -10) and executioner caspases (caspase-3, -6, and -7). Inhibition of apoptosis results in number of cancers, autoimmune diseases, inflammatory diseases and viral infection. To identify small molecule compounds that induce apoptosis, a homogeneous, luminescent Caspase-Glo 3/7 assay was used. Wild type HepG2 cells were used to screen Tox21 libraries for identifying caspase-3/7 activity inducers. Also cytotoxicity of the compounds was tested in parallel by measuring the cell viability using CellTiter-Fluor assay system in the same wells.
Tox21 Assay Protocol Summary: HepG2 cells were dispensed at 2,000 per well in 5uL of culture medium into white solid bottom 1536-well plates (Corning Life Sciences, Corning, NY) using a Multidrop Combi (Thermo Scientific, Waltham, MA) dispenser. The assay plates were incubated at 37 C and 5% CO2 for 5hr, and then 23nL of compounds dissolved in DMSO and positive control were transferred using a Pintool station ([…], San Diego, CA). The assay plates were incubated at 37C and 5% CO2 for 17hr. For cytotoxicity read, after 16hr incubation at 37C, 1uL CellTiter-Fluor reagent (Promega Corporation, Madison, WI) was added to each well of the assay plates using Flying Reagent Dispenser (FRD, Aurora Discovery, San Diego, CA). After 1hr incubation at 37C and 5% CO2, the fluorescence signal was quantified using a ViewLux plate reader (PerkinElmer, Shelton, CT).
% is set by controls: 0 for no effect and ±100 for the full control effect.

| SMILES | activity change, negative = cytotoxicity |
| --- | --- |
| CNC(=O)C(c1ccccc1)c1ccccc1 | 2.22% |
| O=C(O)/C=C/c1ccccc1 | -1.49% |
| Cc1ncc([N+](=O)[O-])n1CC(O)CCl (stereo not given) | 1.21% [at 42.5 µM] |
| CN(C)CCCNCCC#N | 2% |
| Cc1cc(O)c2c(c1)C(=O)c1cccc(O)c1C2=O | -13.2% [at 42.5 µM] |
| BrC/C=C/CBr | -3.88% [at 19 µM] |
| CC(C)CCCC(C)CC=O (stereo not given) | -1.11% |
| CC(C)COC(=O)CCCCC(=O)OCC(C)C | 3.98% |
| CN[C@@H]1[C@@H](O)[C@@H](O[C@@H]2[C@H](O)[C@H](O[C@H]3OC(CN)=CC[C@H]3N)[C@@H](N)C[C@H]2N)OCC1(C)O (stereo not given in full) | 0.558% [at 42.5 µM] |
| CN(C1CCCCC1)S(=O)(=O)c1ccccc1N | 1.58% |
| O=C(CN1CCN(Cc2ccc3c(c2)OCO3)CC1)N1c2ccccc2Sc2ccccc21 | -5.44% [at 42.5 µM] |
| Cc1cccc(Nc2ccncc2S(=O)(=O)NC(=O)NC(C)C)c1 | -0.501% [at 42.5 µM] |
| O=S(=O)(O)CCO | 1.15% |
| CCCCCCCCCCC | -1.41% |
| NC(=O)NC(=O)Cc1ccccc1 | 4.45% [at 42.5 µM] |
| CCCCC(=O)N(C)C | -4.88% |
| Cc1oc(=O)oc1CN1CCN(c2cc3c(cc2F)c(=O)c(C(=O)O)c2n3C(C)S2)CC1 (stereo not given) | -8.57% [at 42.5 µM] |
| O=[Si]=O | 3.11% |
| CCCCC/C=C/CC(=O)OC | -0.584% |
| O=P(O)(O)OCC(O)CO (stereo not given) | 6.47% [at 42.5 µM] |

| SMILES | activity change, negative = cytotoxicity |
| --- | --- |
| COc1cc2c3cc1Oc1cc(ccc1O)C[C@@H]1c4c(cc(OC)c(O)c4Oc4ccc(cc4)C[C@@H]3N(C)CC2)CC[N+]1(C)C | 3.68% [at 42.5 µM] |
| OC[C@@H](O)[C@H](O)[C@@H](O)[C@@H](O)CO | -1.02% |
| CCOC(=O)CC#N | 4.83% |
| CCN(CCC#N)c1ccccc1 | 0.34% |
| O=C(O)c1ccc(OCCN2CCCCC2)cc1 | 5.09% [at 42.5 µM] |
| FC(F)(F)/C(=N\OCC1OCCO1)c1ccc(Cl)cc1 | 1.58% |
| CCCCCCCCCCCCCCCC(=O)NCCO | -1.46% [at 42.5 µM] |
| Cc1ccc(S(=O)(=O)NC(=O)NC2CCCCCCC2)cc1 | 7.41% [at 42.5 µM] |
| C[Si]1(C)N[Si](C)(C)N[Si](C)(C)N1 | -1.14% |
| CC(=O)N(CC(O)CO)c1c(I)c(C(=O)NCC(O)CO)c(I)c(C(=O)NCC(O)CO)c1I (stereo not given) | -3.63% [at 42.5 µM] |
| CC(=O)N1CCN(c2ccc(O)cc2)CC1 | 5.79% [at 42.5 µM] |
| C[CH2][Ge]([Cl])([CH2]C)[CH2]C | -6.69% |
| CCC(C)(C)C1CCC(=O)CC1 | 7.42% |
| CC(=O)Nc1ccc(C)cc1 | 9.47% |
| c1ccccc1 | 14.2% |
| CCCCCCCCCCCCCCCCCCN(C)C | -1.57% [at 42.5 µM] |
| C1=CCC(c2ccccc2)CC1 (stereo not given) | -1.11% |
| CCC1Nc2cc(Cl)c(S(N)(=O)=O)cc2S(=O)(=O)N1 (stereo not given) | 0.411% [at 42.5 µM] |
| NC(Cc1c[nH]c2ccccc12)C(=O)O (stereo not given) | 4.12% [at 42.5 µM] |
| O=C1OC(=O)c2ccccc21 | 1.2% |
